Compounds with a hit are over-represented: about 15% of the library has one in this group of screens.
DT40 TDP1 no CPT – qHTS for Inhibitors of human tyrosyl-DNA phosphodiesterase 1 (TDP1): qHTS in cells in absence of CPT; AID 686978, 2013; hit rate 15% among 420,000; Potency, µM (top dose mostly 46.2 µM), inactives show top-dose activity change, negative = growth inhibition, actives largely listed as inhibitors; DT40 Tdp1-/- hTDP1 cells, no CPT, ATP luminescence, 48 h; also: nearly all actives have a fitted effect of over 55% in size
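Seeded 400 DT40-hTDP1 cells/well (vehicle DMSO, no 20 nM CPT); pinned compounds; ≥48 hr at 37 °C; CellTiter-Glo luminescence as viability measure.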
VP16 counter – inhibits Gal4-VP16 luciferase reporter, ROR gamma counter-screen; Drosophila S2 Gal4-VP16 UAS-luciferase, luminescence, 20 h; Potency, µM (series often up to 53.6 µM), for inactives: at the top dose activity, negative = inhibition, hits mostly inhibitors; hit rate 3.5% among 310,000; AID 2546;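 also: Gal4-VP16 expression switched on by copper sulfate through the metallothionein promoter; nearly all actives have a fitted effect of over 50% in size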
ALOX12 inh – blocks human arachidonate 12S-lipoxygenase. purified 12hLO, xylenol orange hydroperoxide absorbance. Potency, µM (top dose mostly 108 µM), for the others: at the highest dose activity change, negative = inhibition, most hits filed as inhibitors. hit rate 1.1% among 580,000
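Purified human 12hLO (150 nM final) in 25 mM Hepes, 0.01% Triton X-100, pH 7.0 was preincubated 15 min at room temperature with compound. Then 40 uM arachidonic acid was added, 30 min. Hydroperoxide was read by Fe-XO absorbance ratio 573/405 nm.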
RORg inh – ROR gamma (mouse) transcription inhibition. P51450. AID 2551. Potency, µM (top dose mostly 53.6 µM), inactives show top-dose activity change, negative = inhibition, most hits filed as inhibitors. hit rate 5.4% among 310,000. Drosophila S2 Gal4-RORgamma UAS-luciferase reporter, 20 h; also: nearly all actives have a fitted effect of over 60% in size
Target sequence (P51450 whole entry, looked up, the tested form may be a part): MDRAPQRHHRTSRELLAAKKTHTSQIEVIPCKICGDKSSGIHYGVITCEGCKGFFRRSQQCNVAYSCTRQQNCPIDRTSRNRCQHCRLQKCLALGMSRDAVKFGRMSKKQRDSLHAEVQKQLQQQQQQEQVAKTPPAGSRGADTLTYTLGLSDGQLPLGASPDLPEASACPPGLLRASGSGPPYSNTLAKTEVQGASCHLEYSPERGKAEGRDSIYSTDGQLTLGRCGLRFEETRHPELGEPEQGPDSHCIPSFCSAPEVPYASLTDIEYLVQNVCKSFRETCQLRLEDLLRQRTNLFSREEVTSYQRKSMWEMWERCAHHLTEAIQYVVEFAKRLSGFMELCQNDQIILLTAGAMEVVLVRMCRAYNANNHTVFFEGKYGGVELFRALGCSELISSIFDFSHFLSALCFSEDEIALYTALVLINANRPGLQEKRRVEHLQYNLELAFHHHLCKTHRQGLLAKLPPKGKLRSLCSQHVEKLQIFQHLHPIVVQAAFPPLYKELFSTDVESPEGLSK
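Stably transfected Drosophila Schneider cells are the test system, with ROR gamma fused to Gal4 and luciferase under UAS control; luminescence is read after 20 hr of 700 uM copper sulfate induction at ambient temperature.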
TDP1 cell CPT – DT40-hTDP1 cell growth loss with CPT. chicken DT40 Tdp1-/-;hTDP1 cells + 20 nM CPT, ATP luminescence, 48 h. Potency, µM (series often up to 46.2 µM), without a hit: top-dose activity change, negative = growth inhibition, usual class: inhibitors. hit rate 12% among 420,000; also: nearly all actives have a fitted effect of over 55% in size
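Chicken DT40 Tdp1-/- cells complemented with human TDP1, 400 cells/well, exposed to compounds plus 20 nM camptothecin for at least 48 h at 37 C; viability read as ATP content by CellTiter-Glo luminescence.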
ELG1 DNA repair – ELG1-dependent DNA repair inhibition; hit rate 2.3% among 330,000; AID 504467; HEK293T ELG1-luciferase reporter, luminescence, 16 h; DNA damage induced by 5-fluorouridine; Potency, µM (highest dose often 46.1 µM), inactives show top-dose activity change, negative = inhibition, hits mostly inhibitors; also: nearly all actives have a fitted effect of over 55% in size
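DMSO vehicle served as the neutral condition. Each well held 2,000 cells given 5-fluorouridine plus compound; after 16 hr at 37 °C/5% CO2, ONE-Glo was added and luciferase measured 30 min later.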
ELG1 FLuc counter – luciferase inhibition in cell-free luciferin readout for ELG1 hits; AID 624247; cell-free firefly luciferase luminescence counter-screen, ViewLux; shares compounds with ELG1 DNA repair; Potency, µM (series often up to 46.1 µM), for inactives: at the top dose activity change, negative = inhibition, actives largely listed as inhibitors; hit rate 3% among 350
ELG1-Luc inh – inhibits ELG1-dependent DNA repair in HEK293T cells, confirmed. shares compounds with ELG1 DNA repair. HEK293T ELG1-luciferase levels, luminescence; cells co-treated with 5-fluorouridine. Potency, µM (top dose mostly 46.1 µM), for the others: at the top dose activity change, negative = inhibition, usual class: inhibitors. hit rate 68% among 670; also: nearly all actives have a fitted effect of over 55% in size
ELG1-Luc MMS – MMS-stimulated human ELG1 repair inhibition, confirmed | shares compounds with ELG1 DNA repair | Potency, µM (titrated, usually from 46.1 µM), inactives show at the highest dose activity change, negative = inhibition, usual class: inhibitors | hit rate 53% among 670 | HEK293T luciferase-tagged ELG1 level, MMS stimulated | AID 624249; also: nearly all actives have a fitted effect of over 60% in size
ELG1 5-FU – confirmation of ELG1 repair inhibitors: viability with 5FU; shares compounds with ELG1 DNA repair; cell viability with 5-FU, ELG1-dependent repair; Potency, µM (top dose mostly 46.1 µM), without a hit: at the top dose activity change, negative = viability loss, actives largely listed as cytotoxic; 670 tested, under 10 active;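 also: ELG1-luc HEK293T cells cotreated with 5-fluorouridine at 10 µM final; viability measured 16 h after compound addition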
ELG1 MMS viab – confirmation of ELG1 repair inhibitors: viability with MMS | shares compounds with ELG1 DNA repair | Cell viability with MMS, ELG1-dependent DNA repair | Potency, µM (titrated, usually from 46.1 µM), without a hit: top-dose activity change, negative = viability loss, hits mostly cytotoxic | hit rate 33% among 670 | AID 624251;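 also: ELG1-luc HEK293T cells co-treated with 10 µM MMS; viability read 16 h after compound addition; nearly all actives have a fitted effect of over 60% in size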
ELG1 unstim viab – affects unstimulated cell viability, ELG1 hit counter-screen; hit rate 8% among 900; Potency, µM (titrated, usually from 45.9 µM), for inactives: at the highest dose activity change, negative = loss of viability, usual class: cytotoxic; shares compounds with ELG1 DNA repair; cell viability counter-screen, unstimulated, luminescence;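 also: compound exposure lasted 16 hours before reading; nearly all actives have a fitted effect of over 55% in size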
FLuc biochem – inhibits purified firefly luciferase, counter-screen for ELG1 hits; hit rate 10% among 350; Potency, µM (doses to about 57.5 µM), for inactives: at the top dose activity, negative = inhibition, actives largely listed as inhibitors; shares compounds with ELG1 DNA repair; AID 624253; purified firefly luciferase, luminescence counter-screen
* hit, by the source's call; ? = inconclusive; · = no result shown; [ ] = dose if it differs, or a comment. Calls follow the shape of the dose curve; as a rule, active = well fitted curve in the direction sought with a large enough effect; inconclusive = small, poorly fitted or top-dose-only effect, or another doubt; inactive = no such curve, though single readings can be large; an effect the other way counts as inactive or inconclusive. % is scaled to controls: 0 for no effect and ±100 for the full control effect; potency is read from the fitted curve at half-maximal effect.

SMILES	DT40 TDP1 no CPT	VP16 counter	ALOX12 inh	RORg inh	TDP1 cell CPT	ELG1 DNA repair	ELG1-Luc inh	ELG1-Luc MMS	ELG1 5-FU	ELG1 MMS viab	ELG1 unstim viab	others
COc1cccc(-n2cc(CN(C)Cc3nc(Cc4cccc(F)c4)no3)cn2)c1	-29%	3%	?	0%	?	?	·	·	·	·	·
COc1cncc(CN2CCc3ncc(C(=O)Nc4ccccc4)n3CC2)c1	·	·	64%[176 µM]	·	·	·	·	·	·	·	·
COc1ccc(CN2CCN(c3ncccn3)CC2)c(C)c1C	?	-4%	?	-13%	-29%	?	·	·	·	·	·
CN(C)c1ccc(/C=C/c2ccc3ccccc3[n+]2[O-])cc1	13µM*	·	·	·	20µM*	·	·	·	·	·	13µM*	ELG1 FLuc counter=-63%;FLuc biochem=0.092µM*
CCOCCn1ccc2c(OCC(=O)Nc3cc(OC)ccc3OC)cccc2c1=O	9.2µM*	·	-7%	·	?	4.1µM*	11µM*	16µM*	?	?	?
CCC(C)NC(=O)C(Cc1ccccc1)n1cccc1 (stereo not drawn)	-1%	-4%	20%	-13%	-17%	12%	·	·	·	·	·
Cc1cnc(C(=O)N(C)Cc2ccc(Br)o2)cn1	·	·	-11%	·	·	·	·	·	·	·	·
COc1cccc(-c2nc(-c3ccc4c(c3)-c3ccccc3S4(=O)=O)c(-c3ccccc3)[nH]2)c1OC	4.1µM*	-5%	0%	?	7.3µM*	2.6µM*	3.5µM*	-16%	?	?	-2%
Cc1c(OCc2ccc([N+](=O)[O-])cc2)ccc2c3c(c(=O)oc12)CCC3	?	?	8%	?	-13%	?	·	·	·	·	1%
O=C(NCCc1ccc(Cl)cc1)C1CCN(S(=O)(=O)c2ccc(Br)s2)CC1	?	1%	1%	?	-29%	?	·	·	·	·	·
CCCN(CCC)c1ncnc2nc[nH]c12	?	1%	19%	?	?	1.6µM*	4.4µM*	?	-4%	10%	-4%
CCN(C(=O)COC(=O)CCCc1nc2ccccc2s1)c1c(N)n(Cc2ccccc2)c(=O)[nH]c1=O	?	·	10%	·	?	·	·	·	·	·	·
CC(C)C(=O)N1CCC2(CC1)Oc1ccc(Cl)cc1C(=O)C21CC(c2ccc(Cl)cc2)=NO1 (stereo not drawn)	-19%	2%	-30%	2%	?	2.6µM*	10µM*	-15%	?	-6%	?
O=C(CSc1nc2ccccc2o1)Nc1ccccc1N1CCCCCC1	?	-9%	?	-27%	?	3%	·	·	·	·	-20%	ELG1 FLuc counter=4%;FLuc biochem=-8%
CCOC(=O)N1CCN(C(=O)c2ccc3c(c2)N=C(C)c2cc(Cl)ccc2S3)CC1	12µM*	-8%	0%	?	?	3.7µM*	8.9µM*	?	?	?	?
Cc1cc(NC(=O)c2cnn3c(C(F)(F)F)cc(-c4ccccc4)nc23)no1	23µM*	-14%	-5%[57.4 µM]	3%	13µM*	7.3µM*	5µM*	?	10%	?	?	ELG1 FLuc counter=98%;FLuc biochem=-4%
N#Cc1ccsc1NC(=O)CSc1nncs1	16%	·	8%	·	-12%	?	·	·	·	·	-16%
Cc1ccc(Cn2ncc3c(NCCN(C)C)ncnc32)cc1	-10%	4%	-10%	0%	-9%	16%	·	·	·	·	·
Cc1cccc(NC(=O)c2nc[nH]c2C(=O)N[C@H](C)c2ccccc2)c1	?	·	-14%	·	?	?	·	·	·	·	·
COc1ccc(/C=C2\Oc3ccccc3C2=O)cc1	18µM*	·	?	·	?	?	·	·	·	·	-11%
O=C(CSc1nnc(-c2cccc(Cl)c2)o1)Nc1ccc2c(c1)OCCO2	-2%	-8%	-14%	-8%	-4%	?	·	·	·	·	-1%
COc1cccc(NS(=O)(=O)c2ccc3c(c2)CCN3C(C)=O)c1	7.3µM*	16µM*	6%	?	7.3µM*	2.1µM*	?	6.3µM*	-6%	4.4µM*	?
COc1cccc2cc(-c3cc(=O)oc4ccc(OCC(C)=O)cc34)oc12	?	-9%	2%	-28%	?	2.6µM*	6.3µM*	11µM*	8%	-16%	?
CSc1nc(-c2ccccc2)c(C#N)c(=O)[nH]1	-15%	-12%	-8%	6%	?	-16%	·	·	·	·	·
O=C(NC1CCC(O)CC1)c1ccc2c(c1)-c1ccccc1C2 (stereo not drawn)	·	·	-38%	·	·	·	·	·	·	·	·
COc1ccc(-c2nc3c(c(SCC(=O)N4CCOCC4)n2)Cc2c(CO)cnc(C)c2O3)cc1	10µM*	-19%	-12%	-38%	15µM*	1.3µM*	3.5µM*	?	6%	-2%	-16%	ELG1 FLuc counter=20%;FLuc biochem=0%

Screens as filed in PubChem.
